# From PubChem BioAssay AID463173 (ICCB-Longwood Screening Facility, Harvard Medical School, 2010)
# Among all 52,000 compounds or so, about 1,700 (3.3%) were called active. Cut-off read from the data, not from the text of the source: active = survival mostly below about 52% (no sharp cut-off); inactive = mostly above about 56%. Only a selection was taken, and actives are over-represented in it overall.
# System: Wild type
# Experiment: growth inhibition of S. aureus wild type versus tarO mutant, primary screen, teichoic acid synthesis inhibitors, RN4220, OD600 (AID 463173)
# Settings: S. aureus RN4220 wild type/DeltatarO growth, OD600, 18 h, stronger effect = lower value, screened at 18.75 µg/mL (by protocol)
row,SMILES,survival
1,O=C(/C=C/c1cn(CC(O)CN2CCCCCC2)c2ccccc12)c1ccc(Br)cc1 (stereo not drawn),14% (active)
2,Cc1ccc(N2CCN(S(=O)(=O)c3nnc(NC(=O)c4ccc(C(C)C)cc4)s3)CC2)cc1,82% (inactive)
3,Cc1ccc(C(=O)N2c3ccc(C)cc3C(C)(c3ccccc3)CC2(C)C)cc1 (stereo not drawn),2% (active)
4,COc1ccccc1-c1ccnc2c(-c3ccc(Br)cc3)c(C)nn12,77% (inactive)
5,O=C(Cn1c(=O)c2ccccc2n(CC(=O)Nc2ccc(F)cc2)c1=O)NCCc1ccccc1,127% (inactive)
6,c1ccc(OCCn2c(COc3ccccc3)nc3ccccc32)cc1,-15% (active)
7,Cc1nn(C)c2c1c(-c1ccccc1)cc(=O)n2CC(=O)NC(C)C,70% (inactive)
8,CCc1ccc(OCC(=O)Nc2ccc(Cl)c(-c3nc4cc(C)cc(C)c4o3)c2)cc1,51% (inactive)
9,Cc1cccc(CNC(=O)c2cnc3c(-c4cccc(C)c4)c(C)nn3c2C)c1,-1% (active)
10,COC(=O)c1ccccc1NC(=O)c1ccc(COc2cc(C)cc(C)c2)o1,59% (inactive)
11,COc1ccc(OC)c2sc(N3CCN(C(=O)c4ccco4)CC3)nc12,76% (inactive)
12,CCC(C)NC(=O)c1c(C)oc2nc(C)nc(N3CCOCC3)c12 (stereo not drawn),88% (inactive)
13,Cc1ccc(CCNC(=O)CSCc2nc(-c3ccc(C)cc3)oc2C)cc1,27% (inactive)
14,COc1ccc(-c2nc(C)c(CCNC(=O)c3cccs3)s2)cc1OC,69% (inactive)
15,Cc1nc(N2CCOCC2)c2c(C(=O)Nc3cccc(C(F)(F)F)c3)c(C)oc2n1,78% (inactive)
16,Cc1nnc(SCCCN2C(=O)c3ccccc3C2=O)o1,105% (inactive)
17,Cc1ccccc1Cn1nnc2c(=O)[nH]c(C3CCN(C(=O)c4ccccc4)CC3)nc21,25% (inactive)
18,Cc1ccc2nc(N3CCN(c4cccc(Cl)c4)CC3)c3nnnn3c2c1,72% (inactive)
19,COc1ccc2nc3oc(C(=O)Nc4cccc(C(F)(F)F)c4)cc3cc2c1,66% (inactive)
20,CCCCn1c(CCCN2C(=O)c3ccccc3C2=O)nc2ccccc2c1=O,104% (inactive)
21,CSc1nc2sc3c(c2c(=O)n1-c1ccccc1)CCC(C(C)(C)C)C3 (stereo not drawn),12% (active)
22,CC1=C(C(=O)Nc2cc(Cl)ccc2C)C(c2sccc2C)n2ncnc2N1 (stereo not drawn),47% (inactive)
23,N#Cc1c(/N=C/c2ccc3c(c2)OCO3)oc(-c2ccccc2)c1-c1ccccc1,115% (inactive)
24,COc1ccc(OCC(=O)N2CCN(C(=O)c3ccc(OC)c(OC)c3)CC2)cc1,134% (inactive)
25,Cc1ccc(-c2nc(N3CCN(c4ccccc4Cl)CC3)c3ccccc3n2)cc1,62% (inactive)
26,Cc1ccc(C)c(NC(=O)CSc2nc(-c3ccccc3)c(C#N)c(=O)[nH]2)c1,113% (inactive)
27,CCOc1ccc(NC(=O)CCCn2c(C)c3cnn(-c4ccccc4)c(=O)c3c2C)cc1,89% (inactive)
28,COc1ccccc1OCCSc1nc(-c2ccc(C(C)(C)C)cc2)nc2cc(=O)[nH]n12,22% (inactive)
